Several values for one entry are separate records, joined by “and”; a condition that tells them apart may be missing. Identical values can stand only once. This is part of a sample that, as a whole, favours compounds with a hit. Of some 79,000 tested, about 15% had one in any assay. Where a structure was tested more than once in an assay, its records may differ in their call. Activity calls are given as the source filed them. No stated cut-off is given here; in the data, active means growth inhibition above about 70%; inactive means the rest.
Tests used:
[1] = NCI Yeast Anticancer Drug Screen. Data for the wt1 strain (AID 149);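 further: 0% = growth of vehicle-treated wt1 cultures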; conditions: S. cerevisiae wt1 strain (SPY 50644) growth inhibition, stronger effect = higher value
How it was run: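 Readout: yeast growth inhibition, normalised to vehicle controls, in the wt1 strain exposed to test compounds.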

[2] = NCI Yeast Anticancer Drug Screen. Data for the rad50EPP+ strain (AID 151);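 further: 0% = growth of vehicle-treated control cultures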; conditions: S. cerevisiae rad50 mutant strain, stronger effect = higher value
How it was run: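 Vehicle-normalised growth inhibition; rad50EPP+ yeast strain, altered in DNA damage repair, compound-treated.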

[3] = NCI Yeast Anticancer Drug Screen. Data for the rad50 strain (AID 155);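 further: 0% = growth of vehicle-only cultures of the same strain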; conditions: S. cerevisiae rad50 strain growth inhibition, stronger effect = higher value
How it was run: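 Compounds were tested on a yeast strain with an engineered DNA damage repair alteration; the reported value is growth inhibition normalised to vehicle treatment.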

[4] = NCI Yeast Anticancer Drug Screen. Data for the mec2-1 strain (AID 157); conditions: S. cerevisiae mec2-1 strain, stronger effect = higher value
How it was run: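 Mutant yeast (mec2-1) grown with compound; growth inhibition relative to vehicle control reported.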

[5] = NCI Yeast Anticancer Drug Screen. Data for the rad14 strain (AID 159);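 further: 0% = growth of vehicle-treated control cultures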; conditions: S. cerevisiae rad14 strain growth inhibition, stronger effect = higher value
How it was run: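 Compound-treated yeast with a defined DNA-repair lesion; growth inhibition normalised to vehicle-treated cultures.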

[6] = NCI Yeast Anticancer Drug Screen. Data for the sgs1 mgt1 strain (AID 161);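 further: 0% = growth of cultures given vehicle only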; conditions: S. cerevisiae sgs1 mgt1 strain, stronger effect = higher value
How it was run: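 Compounds are added to genetically altered yeast, and growth is compared with cultures given vehicle alone to give percent inhibition.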

[7] = NCI Yeast Anticancer Drug Screen. Data for the CLN2oe strain (AID 163);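 further: 0% = growth of vehicle-only control cultures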; conditions: S. cerevisiae CLN2oe strain, stronger effect = higher value
How it was run: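 Compounds are applied to yeast harbouring a defined cell-cycle control change; reduced growth compared with vehicle-treated controls gives the value.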

[8] = NCI Yeast Anticancer Drug Screen. Data for the cln2 rad14 strain (AID 165);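 further: 0% = growth equal to vehicle treated cultures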; conditions: S. cerevisiae cln2 rad14 strain, stronger effect = higher value
How it was run: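 Readout is yeast growth inhibition versus vehicle-treated controls, using a strain with cln2 and rad14 alterations exposed to compound.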

[9] = NCI Yeast Anticancer Drug Screen. Data for the bub3 strain (AID 167); conditions: S. cerevisiae bub3 mutant strain, stronger effect = higher value
How it was run: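 Growth of a checkpoint-deficient yeast mutant is measured after compound exposure. Values represent inhibition relative to vehicle.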

[10] = NCI Yeast Anticancer Drug Screen. Data for the wt2 strain (AID 169);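 further: 0% = growth of vehicle-treated yeast cultures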; conditions: S. cerevisiae wt2 strain growth inhibition, stronger effect = higher value
How it was run: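 Against vehicle-treated controls, the growth of yeast exposed to each compound was compared, and the inhibition was recorded.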

[11] = NCI Yeast Anticancer Drug Screen. Data for the mlh1 strain (AID 171);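 further: 0% = growth of vehicle-treated control cultures of the same strain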; conditions: S. cerevisiae mlh1 strain growth inhibition, stronger effect = higher value
How it was run: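 Measured: yeast growth. Reference: vehicle-treated controls. Organism: strain with a defined alteration affecting DNA damage repair or cell cycle control, treated with compound.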

[12] = NCI Yeast Anticancer Drug Screen. Data for the sgs1 strain (AID 173);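 further: 0% = growth of vehicle-only control cultures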; conditions: S. cerevisiae sgs1 mutant, stronger effect = higher value
How it was run: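 Each compound was added to cultures of the altered yeast strain. Growth was recorded, and inhibition was derived by comparison with vehicle controls.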

[13] = NCI Yeast Anticancer Drug Screen. Data for the mlh1 rad18 strain (AID 175); conditions: S. cerevisiae mlh1 rad18 strain growth inhibition, stronger effect = higher value
How it was run: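 Genetically defined yeast (DNA repair-deficient) exposed to compounds; growth inhibition determined relative to vehicle.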

[14] = NCI Yeast Anticancer Drug Screen. Data for the rad18 strain (AID 177); conditions: S. cerevisiae rad18 mutant growth inhibition, stronger effect = higher value
How it was run: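 Vehicle-treated cultures served as the baseline for scoring compound-induced growth inhibition in DNA-repair-mutant yeast.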

[15] = at 5.0 µM (retest, dose inferred, filed as 0.5)
[16] = at 50.0 µM (retest, dose inferred, filed as 5.0)

Measured: growth inhibition

COc1ccc(OC)c(/C=C/[N+](=O)[O-])c1
-38% (inactive) and 97% (active): [4]; [16]
inactive: [1]; at 1.2 µM -6% | [1]; at 3.7 µM -7% | [1]; at 11.0 µM -9% | [1]; at 33.0 µM 7% | [2]; at 1.2 µM 29% | [2]; at 3.7 µM 59% | [3]; at 1.2 µM 11% | [3]; at 3.7 µM 21% | [3]; [15] -83% and 19% | [3]; at 11.0 µM 48% | [4]; at 1.2 µM 1% | [4]; at 3.7 µM 2% | [4]; [15] -46% and 9% | [4]; at 11.0 µM 7% | [4]; at 33.0 µM 30% | [5]; at 1.2 µM 5% | [5]; at 3.7 µM 7% | [5]; at 11.0 µM 15% | [5]; at 33.0 µM 39% | [6]; [15] -53% and 12% | [6]; [16] 1% and 64% | [7]; at 1.2 µM 6% | [7]; at 3.7 µM 9% | [7]; at 11.0 µM 13% | [7]; at 33.0 µM 37% | [8]; [15] -60% and 2% | [9]; at 1.2 µM 0% | [9]; at 3.7 µM 6% | [9]; [15] -57% and 35% | [9]; at 11.0 µM 13% | [9]; at 33.0 µM 25% | [10]; at 1.2 µM 0% | [10]; at 3.7 µM -1% | [10]; at 11.0 µM -2% | [10]; at 33.0 µM 15% | [11]; at 1.2 µM 10% | [11]; at 3.7 µM -2% | [11]; at 11.0 µM 8% | [11]; at 33.0 µM 28% | [12]; at 1.2 µM -1% | [12]; at 3.7 µM 18% | [12]; at 11.0 µM 29% | [12]; at 33.0 µM 54% | [13]; [15] -114% and 37% | [14]; at 1.2 µM 5% | [14]; at 3.7 µM 13% | [14]; at 11.0 µM 20% | [14]; at 33.0 µM 49%
active: [1]; at 100.0 µM 71% | [2]; at 11.0 µM 74% | [2]; at 33.0 µM 86% | [2]; at 100.0 µM 99% | [3]; at 33.0 µM 86% | [3]; [16] 86% and 95% | [3]; at 50.0 µM 99.4% | [3]; at 100.0 µM 99% | [4]; at 50.0 µM 99.7% and 98.8% | [4]; at 100.0 µM 99% | [5]; at 100.0 µM 100% | [6]; at 50.0 µM 91.3% and 99% | [7]; at 100.0 µM 95% | [8]; at 50.0 µM 98.8% and 98.4% | [9]; at 50.0 µM 99% | [9]; at 100.0 µM 99% | [10]; at 100.0 µM 85% | [11]; at 100.0 µM 98% | [12]; at 100.0 µM 100% | [13]; at 50.0 µM 97.9% and 99.5% | [14]; at 100.0 µM 96%
-45% (inactive) and 76% (active): [8]; [16]
-33% (inactive) and 79% (active): [9]; [16]
-53% (inactive) and 95% (active): [13]; [16]

O=c1c2ccccc2[se]n1-c1cccnc1
inactive: [1]; at 1.2 µM -5% | [1]; at 3.7 µM -6% | [1]; at 11.0 µM 21% | [1]; at 33.0 µM 29% | [1]; at 100.0 µM 56% | [2]; at 1.2 µM 67% | [3]; at 1.2 µM -6% | [3]; at 3.7 µM 27% | [3]; [15] 8% | [3]; at 11.0 µM 65% | [3]; [16] 64% | [3]; at 50.0 µM 23.1% | [4]; at 1.2 µM -18% | [4]; at 3.7 µM 20% | [4]; [15] -20% | [4]; [16] 55% | [4]; at 50.0 µM -6.2% | [5]; at 1.2 µM -28% | [5]; at 3.7 µM 2% | [5]; at 11.0 µM 38% | [6]; [15] 58% | [6]; [16] 21% | [6]; at 50.0 µM 7.85% | [7]; at 1.2 µM 24% | [7]; at 3.7 µM 21% | [7]; at 11.0 µM 58% | [8]; [15] 9% | [8]; [16] 40% | [8]; at 50.0 µM 15.5% | [9]; at 1.2 µM 8% | [9]; at 3.7 µM 14% | [9]; [15] -28% | [9]; [16] 38% | [9]; at 50.0 µM -6.15% | [10]; at 1.2 µM 18% | [10]; at 3.7 µM 18% | [10]; at 11.0 µM 25% | [10]; at 33.0 µM 42% | [10]; at 100.0 µM 60% | [11]; at 1.2 µM 36% | [11]; at 3.7 µM 51% | [12]; at 1.2 µM 23% | [12]; at 3.7 µM 19% | [13]; [15] -14% | [13]; at 50.0 µM 43.9% | [14]; at 1.2 µM 12% | [14]; at 3.7 µM -26% | [14]; at 11.0 µM 3% | [14]; at 33.0 µM 42% | [14]; at 100.0 µM 58%
active: [2]; at 3.7 µM 94% | [2]; at 11.0 µM 98% | [2]; at 33.0 µM 98% | [2]; at 100.0 µM 87% | [3]; at 33.0 µM 92% | [3]; at 100.0 µM 90% | [4]; at 11.0 µM 77% | [4]; at 33.0 µM 98% | [4]; at 100.0 µM 94% | [5]; at 33.0 µM 89% | [5]; at 100.0 µM 84% | [7]; at 33.0 µM 84% | [7]; at 100.0 µM 83% | [9]; at 11.0 µM 81% | [9]; at 33.0 µM 98% | [9]; at 100.0 µM 91% | [11]; at 11.0 µM 98% | [11]; at 33.0 µM 99% | [11]; at 100.0 µM 93% | [12]; at 11.0 µM 80% | [12]; at 33.0 µM 96% | [12]; at 100.0 µM 82% | [13]; [16] 89%
